Data published in the supplement of paper PMC10338343.
± gives the standard deviation.

Tests used:
[1] = test system: MILI (PIWIL2) piRISC loaded with L1MC piRNA (26 nt); test: pre-steady-state target cleavage rate (min^-1); guide: L1MC piRNA 5'p-UAACUAAAUACUAUGCAAGCUGUAGG; higher = faster piRNA-guided slicing of the target
Method in brief: (§1)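 Cleave-'n-Seq reactions paired 0.1 nM transcribed, DNA-blocked target RNA library with 1 nM active affinity-purified piRISC holding one synthetic guide, plus or minus 500 nM GTSF1 partner protein, in HEPES–potassium acetate buffer at 33 °C for 0–8 or 0–960 min. After sequencing of uncleaved targets and normalisation to depth and weakly complementary targets, the pre-steady-state cleavage rate was taken from a burst-and-steady-state fit. Three trials were pooled, and k3 was capped at 0.0001 min^-1.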

[2] = test system: EfPiwi piRISC loaded with L1MC piRNA (26 nt); test: pre-steady-state target cleavage rate (min^-1); auxiliary factor: 500 nM Ephydatia muelleri Gtsf1; guide: L1MC piRNA 5'p-UAACUAAAUACUAUGCAAGCUGUAGG; MIWI and MILI are mouse PIWI proteins and EfPiwi is from a freshwater sponge; tags in brackets are library labels; higher = faster piRNA-guided slicing of the target
Method in brief: as §1

[3] = auxiliary factor: 500 nM mouse GTSF1
[4] = auxiliary factor: none (no GTSF1)

Sequence | pre-steady-state target cleavage rate [1, 3] | pre-steady-state target cleavage rate [1, 4] | pre-steady-state target cleavage rate [2]
UCCUGCUAAGCUUGCAUAGUAUUUAGUUA | 0.182 ± 0.018 | 0.00403 ± 0.0019 | 0.00771 ± 0.0024
UCCUCCUACAGCUUGGAUAGUAUUAAGUUA | 0.134 ± 0.017 | 0.00275 ± 0.0027 | 0.00905 ± 0.0043
UCCUGGAUGUGUCUUGCAUAGUAUUUAGUUA | 0.072 ± 0.013 | 0.014 ± 0.004 | 0.113 ± 0.038
UCCUCCUACUGGUUGCAUAGUAUUUAGUUA | 0.226 ± 0.021 | 0.00818 ± 0.0021 | 0.1 ± 0.025
UCCUGGAUCAGGUUGCAUACUAUUUAGUUA | 0.0436 ± 0.0082 | 0.00331 ± 0.0025 | 0.00262 ± 0.0019
UCCUGGAACAGCUUGCAUAGUAUUUACGUUA | 0.204 ± 0.027 | 0.00654 ± 0.0028 | 0.00579 ± 0.0024
UCCUGGUACAGGUUGCAUAGUAUUUAGUAA | 0.287 ± 0.04 | 0.00626 ± 0.0028 | 0.00428 ± 0.0022
UCCUGGUACAGCUUGCAUAGUUUUUAGUAA | 0.0656 ± 0.014 | 0.00501 ± 0.0027 | 0.00728 ± 0.0027
UCCUGGAUGUCCUUGCAUAGUAUUUAUUUA | 0.0674 ± 0.018 | 0.00292 ± 0.0029 | 0.00464 ± 0.0036
UCCUGGAUGAGCUAGCAUAGUUUUUAGUUA | 0.0185 ± 0.0066 | 0.00507 ± 0.0028 | 0.00278 ± 0.0027
UCCUGGAACAGGUUGCAAAGUAUUUAGUUA | 0.144 ± 0.013 | 0.00884 ± 0.003 | 0.0118 ± 0.0039
UCCUGGUACAGCUUGGUUAGUAUUUAGUUA | 0.192 ± 0.023 | 0.0135 ± 0.0038 | 0.00478 ± 0.0032
UCCUGCUUCAGCAUGCAUAGUAUUUAGUUA | 0.291 ± 0.015 | 0.0121 ± 0.0034 | 0.0186 ± 0.0047
UCCUGGUACAGGAUGCAUAGUAUUUAGUUA | 0.215 ± 0.021 | 0.0111 ± 0.0037 | 0.00598 ± 0.003
UCCUCCUACAGCUUUGCAUAGUAUUUAGUUA | 0.291 ± 0.017 | 0.00758 ± 0.0021 | 0.123 ± 0.036
UCCUGGUACAGCUUGCUUAGUUUUUAGUUA | 0.0347 ± 0.011 | 0.00709 ± 0.0023 | 0.00346 ± 0.003
UCCUGGUACAGCUUGCAUAGUGUUUAGUUA | 0.162 ± 0.026 | 0.00946 ± 0.0035 | 0.00794 ± 0.0028
UCCUCCUACACGUUGCAUAGUAUUUAGUAA | 0.163 ± 0.022 | 0.00299 ± 0.0029 | 0.00566 ± 0.0027
UCCUGGAACAGCUUGCAUAGUAUGUUAGUUA | 0.243 ± 0.046 | 0.0048 ± 0.0027 | 0.00812 ± 0.0028
UCCUCCUACAGCUUGCAUAGUAUUUAAGUUA | 0.214 ± 0.022 | 0.00686 ± 0.0024 | 0.00943 ± 0.0038

Sequence | pre-steady-state target cleavage rate [1, 3] | pre-steady-state target cleavage rate [1, 4] | pre-steady-state target cleavage rate [2]
UCCUCCUACAGCUUGCAUAGUAUAUUGUUA | 0.128 ± 0.019 | 0.00269 ± 0.0025 | 0.00489 ± 0.003
UCCUGGAACGGCUUGCAUAGUAUUUAGUUA | 0.259 ± 0.017 | 0.0129 ± 0.0024 | 0.0243 ± 0.0075
UCCUCAUACAGCUUGCAUAGUAUUUAGUUA | 0.319 ± 0.015 | 0.0105 ± 0.0029 | 0.234 ± 0.064
UCCUGCUCAGCUUGCAUAGUAUUUAGUUA | 0.278 ± 0.014 | 0.00716 ± 0.0018 | 0.065 ± 0.015
UCCUGGUACAGCAUGCAUUGUAUUUAGUUA | 0.167 ± 0.016 | 0.0119 ± 0.0038 | 0.00628 ± 0.0022
UCCUGGUACAGCUUACAUAGUAUUUAGUUA | 0.213 ± 0.02 | 0.00894 ± 0.0027 | 0.0283 ± 0.0076
UCCUCCAACAGCAUGCAUAGUAUUUAGUUA | 0.282 ± 0.016 | 0.0108 ± 0.0025 | 0.0161 ± 0.0047
UCCUCCUUCAGCUUGCAUAGUAUUUAGAUA | 0.157 ± 0.022 | 0.00242 ± 0.0024 | 0.00476 ± 0.0027
UCCUGGUACAGCUUCGAUAGUAUUUAGUUA | 0.187 ± 0.025 | 0.00848 ± 0.0025 | 0.00411 ± 0.0026
UCCUGGAACUGCUAGCAUAGUAUUUAGUUA | 0.215 ± 0.015 | 0.00611 ± 0.0019 | 0.0171 ± 0.0058
UCCUGCUACAGCUUGCAUAGUACUUUAGUUA | 0.194 ± 0.025 | 0.00825 ± 0.0022 | 0.00465 ± 0.0015
UCCUGGAUCUGCUUGCAUAGUAUUUUGUUA | 0.092 ± 0.015 | 0.00429 ± 0.0026 | 0.0153 ± 0.0053
UCCUGGAUGAGCUUGCAUAGUAUUUAGUAA | 0.218 ± 0.019 | 0.00773 ± 0.0026 | 0.00367 ± 0.0022
UCCUGGAUCUGCUUGCUUAGUAUUUAGUUA | 0.238 ± 0.017 | 0.00748 ± 0.0024 | 0.0931 ± 0.028
UCCUGGAUCAGCUUGUCAUAGUAUUUAGUUA | 0.21 ± 0.019 | 0.00334 ± 0.0027 | 0.0196 ± 0.0046
UCCUGGAUGUGCUUCGCAUAGUAUUUAGUUA | 0.155 ± 0.023 | 0.00505 ± 0.0021 | 0.0132 ± 0.0048
UCCUGGAUUAGCUUGCAUAGUAUUUAGUUA | 0.232 ± 0.016 | 0.00961 ± 0.0024 | 0.0447 ± 0.011
UCCUGCUAUAGCUUGCAUAGUAUUUAGUUA | 0.221 ± 0.017 | 0.00678 ± 0.0018 | 0.014 ± 0.0046
UCCUCUCUACAGCUUGCAUAGUAUUUAGUUA | 0.28 ± 0.022 | 0.00895 ± 0.0022 | 0.0164 ± 0.006
UCCUGGAAACAGCUUGCAUAGUAUUUAGUUA | 0.347 ± 0.019 | 0.0105 ± 0.0038 | 0.164 ± 0.034

Sequence | pre-steady-state target cleavage rate [1, 3] | pre-steady-state target cleavage rate [1, 4] | pre-steady-state target cleavage rate [2]
UCCUCCUUGUGCUUGCAUAGUAUUUAGUUA | 0.157 ± 0.012 | 0.00963 ± 0.002 | 0.0113 ± 0.0034
UCCUGGAUCAGCUUGCAUGGUAUUUAGUUA | 0.285 ± 0.025 | 0.011 ± 0.0027 | 0.0193 ± 0.0038
UCCUGGAACAGCUUGCAAAGUAAUUAGUUA | 0.131 ± 0.018 | 0.00424 ± 0.0022 | 0.00403 ± 0.002
UCCUGGAUCAGUCUUGCAUAGUAUUUAGUUA | 0.212 ± 0.016 | 0.0108 ± 0.0023 | 0.0152 ± 0.0042
UCCUCCAUCAGCUUGCAUAGUAUUUAGUAA | 0.165 ± 0.024 | 0.00315 ± 0.0022 | 0.00678 ± 0.003
UCCUGGAUGAGCGUUGCAUAGUAUUUAGUUA | 0.192 ± 0.017 | 0.00904 ± 0.0031 | 0.00582 ± 0.0034
UCCUGCUACUGCAUGCAUAGUAUUUAGUUA | 0.282 ± 0.025 | 0.00943 ± 0.0022 | 0.00847 ± 0.0024
UCCUGCUACAGCUUGCAUGGUAUUUAGUUA | 0.334 ± 0.018 | 0.0121 ± 0.0029 | 0.0201 ± 0.0061
UCCUGGAACAGCUAGCUUAGUAUUUAGUUA | 0.186 ± 0.015 | 0.0065 ± 0.0023 | 0.00846 ± 0.0037
UCCUGGAUGAGCUUGCUUAGUAAUUAGUUA | 0.191 ± 0.019 | 0.00839 ± 0.0025 | 0.00425 ± 0.0027
UCCUGGAUCUGCUUGCAUAGUUUUUAGUUA | 0.0213 ± 0.0057 | 0.00511 ± 0.002 | 0.00787 ± 0.0041
UCCUGCUACAGCUCGCAUAGUAUUUAGUUA | 0.264 ± 0.015 | 0.00757 ± 0.0027 | 0.0122 ± 0.0028
UCCUGGUACAGGUUGCAUUGUAUUUAGUUA | 0.175 ± 0.023 | 0.0117 ± 0.0031 | 0.0047 ± 0.0018
UCCUCCUACAGGUUGCUUAGUAUUUAGUUA | 0.237 ± 0.011 | 0.00975 ± 0.0027 | 0.0231 ± 0.0065
UCCUCCUACUGCUUGCUUAGUAUUUAGUUA | 0.234 ± 0.015 | 0.00718 ± 0.0021 | 0.0504 ± 0.015
UCCUGGAUGUCGUGUGCAUAGUAUUUAGUUA | 0.102 ± 0.015 | 0.00602 ± 0.0035 | 0.0038 ± 0.0033
UCCUGGAUGAGCUUGAAUAGUAUUUAGUUA | 0.216 ± 0.011 | 0.00728 ± 0.0023 | 0.00419 ± 0.0027
UCCUGCAACAGCUUGCAUAGUAUUUAGUAA | 0.333 ± 0.031 | 0.00819 ± 0.0029 | 0.00572 ± 0.0023
